Compounds with a hit are over-represented: about 1.1% of the library has one in this group of screens.
Sa RN4220 lethal – S. aureus RN4220 growth inhibition. OD600, 16 h. inhibition, % (no concentration beside the values). actives 0.33% (n = 330,000); in the data active means inhibition above about 85%;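 further: plate controls were untreated cells for no effect and reference antibiotic for full effect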
SSB-PriA inh – inhibitors of Klebsiella pneumoniae PriA binding to SSB C-terminal tail; AlphaScreen SSBct-PriA binding, biotinylated peptide; inhibition, % at 33 µM; AID 1272365; actives 0.6% (n = 430,000); in the data active means inhibition mostly above about 37%, no sharp cut-off; inactive means mostly below about 20%;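 further: plate controls were negative control peptide for no effect and reference peptide for full effect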
Mtb hypoxia inh – inhibitors of hypoxia-regulated fluorescent reporter in Mycobacterium tuberculosis; M. tuberculosis hypoxia-regulated fluorescent reporter, fluorescence; fluorescence inhibition, % (no concentration beside the values); actives 0.1% (n = 300,000); AID 1159583; in the data active means fluorescence inhibition mostly above about 23%, no sharp cut-off; inactive means mostly below about 17%
Sa ugtP lethal – growth inhibition of S. aureus ugtP deletion strain | S. aureus RN4220 ugtP deletion, OD600 growth, 16 h | growth inhibition, % (no concentration beside the values) | actives 0.54% (n = 330,000); in the data active means growth inhibition above about 68%;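 further: plate controls were untreated wells for no effect and antibiotic for full effect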
An asterisk follows results filed as active.

For CCc1nnc(NS(=O)(=O)c2ccc(Nc3ccc([N+](=O)[O-])c4nonc34)cc2)s1 the results were Sa RN4220 lethal 6, SSB-PriA inh 18, Mtb hypoxia inh 39* and Sa ugtP lethal -4.
Screening CN1CCN(C(c2ccccn2)c2cc(Cl)c3cccnc3c2O)CC1 (configuration not stated) returned Sa RN4220 lethal 7, SSB-PriA inh 91, Mtb hypoxia inh -3 and Sa ugtP lethal -4.
Screening COc1ccc(/C=C/C(=O)c2c(O)ccc3c(C)cc(=O)oc23)cc1 returned Sa RN4220 lethal 5, SSB-PriA inh -14, Mtb hypoxia inh 12 and Sa ugtP lethal 89*.
For CN(C)CCN(C(=O)c1ccc2c(c1)OCCO2)c1nc2cc3c(cc2s1)OCO3 the results were Sa RN4220 lethal -2, SSB-PriA inh 14, Mtb hypoxia inh -6 and Sa ugtP lethal -1.
`COCCNC(=O)NCC#CCN1CCOCC1` gave SSB-PriA inh 3.
Cc1nn(-c2ccccc2)c(C)c1Sc1ccccc1[N+](=O)[O-] was read as SSB-PriA inh -1.
For COc1cc(O)c(C(CCN2CCCC2)c2ccc3c(c2)OCO3)c(OC)c1 (configuration not stated) the results were Sa RN4220 lethal 2, SSB-PriA inh -24, Mtb hypoxia inh 8 and Sa ugtP lethal 3.
Cn1c(C=O)c(C#Cc2ccccc2)c2ccccc21 was read as Sa RN4220 lethal -3, SSB-PriA inh -159, Mtb hypoxia inh 2 and Sa ugtP lethal 100*.
O=C(CCC(=O)Nc1ccc(F)cc1)NN=Cc1cc([N+](=O)[O-])ccc1O was read as SSB-PriA inh 0.
Screening Cc1cccc(-c2sc(Nc3ccccc3)n[n+]2-c2ccc(F)cc2)c1 returned SSB-PriA inh 2.
Screening Cc1ncc(CO)c(C=NNc2cccc(Cl)n2)c1O returned Sa RN4220 lethal -1, SSB-PriA inh -2, Mtb hypoxia inh 5 and Sa ugtP lethal 2.
`COc1ccccc1-c1nc(C#N)c(N2CCc3ccccc3C2)o1` gave Sa RN4220 lethal 4, SSB-PriA inh 56*, Mtb hypoxia inh 4 and Sa ugtP lethal -17.
For CCCOc1cccc(C2C(=C(O)c3ccc4c(c3)CC(C)O4)C(=O)C(=O)N2CCN2CCOCC2)c1 (configuration not stated) the results were SSB-PriA inh -3.
O=C(NCCOc1ccc(-c2ccccn2)nn1)c1ccccc1C(F)(F)F was read as SSB-PriA inh 95*.
Screening O=C(Cn1c(=O)n(Cc2cccs2)c(=O)c2ncccc21)NC1CCCCC1 returned SSB-PriA inh -13.
Screening Cn1c(-c2ccc(Cl)cc2)cnc1N returned Sa RN4220 lethal 5, SSB-PriA inh 54*, Mtb hypoxia inh 9 and Sa ugtP lethal 3.
Screening CCN(Cc1ccccc1)S(=O)(=O)c1ccc(C(=O)N(CCCN(C)C)c2nc3cc4c(cc3s2)OCCO4)cc1 returned Sa RN4220 lethal -1, SSB-PriA inh 47*, Mtb hypoxia inh 15 and Sa ugtP lethal 10.
O=C(NN=Cc1c(O)ccc2ccccc12)C1CC1 was read as Sa RN4220 lethal 73, SSB-PriA inh -3, Mtb hypoxia inh 8 and Sa ugtP lethal 90*.
`CCNc1nc(C)cc(NCCN)n1` gave SSB-PriA inh -7.
`COc1ccccc1N=Nc1ccc(N)c(C)c1` gave Sa RN4220 lethal 10, SSB-PriA inh 73*, Mtb hypoxia inh 17 and Sa ugtP lethal 9.
Cc1cccc(CSc2cccc3cccnc23)c1 was read as Sa RN4220 lethal 14, SSB-PriA inh 95*, Mtb hypoxia inh -69 and Sa ugtP lethal 42.
O=C(O)c1nc2ccccc2[nH]1 was read as SSB-PriA inh -9.
CC(C)(C)NC(=S)Nc1ccc(Nc2ccccc2)cc1 was read as Sa RN4220 lethal 0, SSB-PriA inh 52*, Mtb hypoxia inh -4 and Sa ugtP lethal -13.
For Cc1c(Cl)ccc2c(C(O)CBr)cc(-c3ccccc3)nc12 (configuration not stated) the results were Sa RN4220 lethal 41, SSB-PriA inh -9, Mtb hypoxia inh 20 and Sa ugtP lethal 96*.
O=C(c1ccc(F)cc1Cl)N1CC(N2C(=O)CCC2=O)C1 was read as SSB-PriA inh -7.
CC(C)C(CN1CCCC1CN1C(N)=NCC1Cc1ccccc1)N1CC(Cc2ccccc2)N(CCc2ccc(Cl)c(Cl)c2)C1=N (configuration not stated) was read as Sa RN4220 lethal 101* and Sa ugtP lethal 100*.
Screening COC(=O)c1ccc(C(=O)NCc2ccccc2-c2ccsc2)cc1 returned SSB-PriA inh -1.
CC[N+]1=C(C)C(C)(C)c2cc(C)ccc21 was read as Sa RN4220 lethal 9, SSB-PriA inh 52*, Mtb hypoxia inh 8 and Sa ugtP lethal 10.
COc1cc(C#Cc2c(-c3cncn3C)n(C)c3ccc(Br)cc23)cc(OC)c1 was read as Sa RN4220 lethal 99*, SSB-PriA inh 24, Mtb hypoxia inh -2 and Sa ugtP lethal 99*.
For O=C(Nc1ccc(S(=O)(=O)N2CCOCC2)cc1)c1cccs1 the results were Sa RN4220 lethal 1, SSB-PriA inh -14 and Sa ugtP lethal -1.
`CC(C)COc1ccc(Cc2cnc(N)nc2N)cc1` gave Sa RN4220 lethal 16, SSB-PriA inh -7, Mtb hypoxia inh 6 and Sa ugtP lethal 97*.
For N=C1CCC(=N)c2c1c(O)c1ccccc1c2O the results were SSB-PriA inh 74*.
Screening Clc1ccc(SCCCCn2ccnc2)cc1 returned Sa RN4220 lethal -9, SSB-PriA inh 12 and Sa ugtP lethal -5.
`NS(=O)(=O)c1cccc(NC(=O)COC(=O)c2ccc(S(=O)(=O)N3CCOCC3)cc2)c1` gave Sa RN4220 lethal 2, SSB-PriA inh 4, Mtb hypoxia inh 12* and Sa ugtP lethal 0.
Screening CCOc1ccccc1NC(=O)CSc1nnc(-c2ccco2)n1-n1cccc1 returned SSB-PriA inh -13.
`COc1ccc(C(=O)C(CN2CCCC2)c2ccccc2)cc1` (configuration not stated) gave SSB-PriA inh -3.
Cc1cc(C)c(NC(=O)CSc2nccn2Cc2ccccc2Cl)c(C)c1 was read as SSB-PriA inh 27.
For Cc1[nH]c2ccccc2c1C(=O)CSc1ncnc2sc3c(c12)CC[C@H](C)C3 the results were SSB-PriA inh -5.
`Cc1ccc(-c2csc3nc[nH]c(=S)c23)cc1C` gave Sa RN4220 lethal 1, SSB-PriA inh 48*, Mtb hypoxia inh 0 and Sa ugtP lethal -4.
Screening CC(=O)Nc1ccc(S(=O)(=O)Nc2nc3ccc(C)cc3s2)cc1 returned Sa RN4220 lethal 3, SSB-PriA inh -8, Mtb hypoxia inh 25 and Sa ugtP lethal 1.
`O=C(CCc1ccccc1Br)NCc1cncc(-c2cccs2)c1` gave SSB-PriA inh -10.
For CN(N=Cc1cc(Cl)cc(Cl)c1O)C(=S)NC(C)(C)C the results were Sa RN4220 lethal 100*, SSB-PriA inh -17, Mtb hypoxia inh 13 and Sa ugtP lethal 100*.
Screening Cc1ccc(-c2[nH]nc(N)c2N=Nc2cccc(Cl)c2C)cc1 returned Sa RN4220 lethal 84, SSB-PriA inh 2, Mtb hypoxia inh -6 and Sa ugtP lethal 99*.
Screening Cc1ccc(NC(=O)c2cc(C)n(C)n2)c(C(=O)c2ccccc2)c1 returned SSB-PriA inh -9.

Compound activity from PubChem.
